Hits are enriched below; roughly 1.7% of the tested compounds scored in any of these assays.
PTHR1 ag: agonists of human PTHR1 parathyroid hormone receptor; Q03431; HEK293 GP2 PTHR1 cells, GloSensor cAMP luminescence, 1 h; 0.075% of 410,000 active; Potency, µM (doses to about 115 µM), hits mostly activators; also: nearly all actives have a fitted effect of over 55% in size
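HEK-293-derived GP2 cells expressing PTHR1 and a GloSensor cAMP reporter, 3,000/well, plated overnight, given luciferin plus IBMX (each 0.5 mM as added) for 1 h at 37 °C, then compound for 1 h at 37 °C. Luminescence was read after 15 min at room temperature.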
GLP1R cytotox: cytotoxic in the GLP-1 receptor inverse agonist counter-screen | HEK293 cAMP-luciferase reporter cells, luminescence, 24 h | Potency, µM (top dose mostly 38.3 µM), usual class: inhibitors | 0.13% of 410,000 active;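 also: loss of luciferase light is scored as toxicity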
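Seeding density was 200 cells/uL; after overnight-length (12 h) culture, 23 nL compounds went on for 24 h at 37 °C. Readout used a luciferase detection reagent, luminescence taken after 12 min at room temperature.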
GLP-1R agonist: activates the human GLP-1 receptor; HEK293 GLP-1R CRE-luciferase, luminescence, 4-6 h; cells express a hypersensitive GLP-1R form; 0.007% of 380,000 active; Potency, µM (titrated, usually from 45.6 µM), hits mostly activators; P43220
Target sequence (P43220 whole entry, looked up): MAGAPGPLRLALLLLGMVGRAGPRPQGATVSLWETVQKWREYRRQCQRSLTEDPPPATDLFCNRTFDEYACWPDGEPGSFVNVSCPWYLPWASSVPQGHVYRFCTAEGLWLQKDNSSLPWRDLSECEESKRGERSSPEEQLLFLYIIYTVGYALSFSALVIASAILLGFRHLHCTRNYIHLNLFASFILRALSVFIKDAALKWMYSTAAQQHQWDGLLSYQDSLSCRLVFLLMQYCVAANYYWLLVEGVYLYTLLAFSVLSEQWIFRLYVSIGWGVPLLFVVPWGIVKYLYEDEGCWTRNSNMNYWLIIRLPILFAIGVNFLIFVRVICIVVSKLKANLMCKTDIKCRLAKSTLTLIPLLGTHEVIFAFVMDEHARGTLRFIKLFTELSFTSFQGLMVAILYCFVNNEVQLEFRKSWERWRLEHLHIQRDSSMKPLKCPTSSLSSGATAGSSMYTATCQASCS
GLP-1R inv ag: inverse agonists of human GLP-1 receptor; HEK293 GLP-1R CRE-luciferase, luminescence, 24 h; GLP-1R form is constitutively active; Potency, µM (series often up to 38.3 µM), most hits filed as inhibitors; 1.6% of 410,000 active; also: nearly all actives have a fitted effect of over 55% in size
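qHTS in 1536-well format: reporter HEK293 cells expressing constitutive GLP-1R activity in DMEM + 10% Nu serum, 24 hr with compounds at 37 deg C, luminescence read after 12 min with detection reagent.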
Hits are given with their value; - = inactive; ? = inconclusive; . = no result shown; [ ] = remark or other dose. Calls follow the shape of the dose curve; as a rule, active = well fitted curve in the direction sought with a large enough effect; inconclusive = small, poorly fitted or top-dose-only effect, or another doubt; inactive = no such curve, though single readings can be large; an effect the other way counts as inactive or inconclusive.

SMILES	PTHR1 ag	GLP1R cytotox	GLP-1R agonist	GLP-1R inv ag
CCc1ccc(-c2n[nH]nc2C2=CC(=O)C[C@H](c3ccc(F)cc3)C2)cc1	-	-	-	8.9µM
O=C(/C=C/c1ccc2c(c1)OCO2)Nc1cccnc1	-	-	-	10µM
O=C(O)CSc1nnc(COc2ccccc2)n1-c1ccccc1	-	-	-	-
COc1ccccc1CNC(=O)c1cc2ccc3ccc(C)[nH]c3c2n1	-	-	-	10µM
O=C1/C(=C\c2ccc(O)cc2)SC(=S)N1Cc1ccccc1	-	-	-	11µM
Clc1ccc(OCCN2CCOCC2)cc1Cl	-	-	-	-
COc1ccc(C(=O)/C=C2\C(=O)Nc3ccc(Br)cc32)cc1	-	?	-	?
CCN(CC)C(=O)C1CCCN(c2ccc([N+](=O)[O-])cc2/C=N/NC(=O)c2cccc(Br)c2)C1 (stereo not given)	-	-	-	2µM
COc1ccc(C(C)C)cc1S(=O)(=O)N1CCN(c2ccccc2)CC1	-	-	-	8.91µM
CCOc1ccc(NC(=O)c2cccc(-n3cnnn3)c2)cc1	-	-	-	-
CCOC(=O)N1CCC(NC(=O)c2ccc3c(c2)N(Cc2ccccc2)CCS3)CC1	-	-	-	?
Cc1ccccc1Cn1nc(C)c(NC(=O)c2noc3c2CC(C(C)(C)C)CC3)c1C (stereo not given)	-	-	-	10µM
CN1CCN(c2ncnc3scc(-c4ccccc4Cl)c23)CC1	-	-	-	1.4µM
CCCC[C@@H](CN[C@H](C)CNC)NCC1CCC(C(C)(C)C)CC1 (stereo not given in full)	-	?	-	11µM
COc1cccc(NC(=O)N2CCc3nc(NCc4cccc(Oc5ccccc5)c4)ncc3C2)c1	-	-	-	10µM
CCC1CN(C(=O)Nc2cccc3c2CCCC3)c2cc(Cl)ccc2O1 (stereo not given)	-	-	.	10µM
O=S(=O)(NCC(c1ccco1)N1CCN(c2ccc(F)cc2)CC1)c1ccc(F)cc1 (stereo not given)	-	-	-	10µM
Cc1cccc(-n2c3nc(=O)[nH]c(=O)c-3cc3ccc(Cl)cc32)c1C	-	-	-	-
CN(C)CC(CCC(CN(C)C)C(O)(c1ccccc1)c1ccccc1)C(O)(c1ccccc1)c1ccccc1 (stereo not given)	-	?	-	2.82µM
COC(=O)[C@]12CCC(C)(C)C[C@@H]1[C@@H]1C(=O)C=C3[C@@]4(C)C=C(C#N)C(=O)C(C)(C)[C@@H]4CC[C@@]3(C)[C@]1(C)CC2	.	.	-	.
CC(C)OC(=O)c1ccc(NC(=O)c2cccc(-n3cnnn3)c2)cc1	-	-	-	7.1µM
COc1ccccc1CNS(=O)(=O)c1c(C(=O)N2CCC(C)CC2)c(C)n(C)c1C	-	-	.	-
Cc1cc(S(=O)(=O)N2CCN(c3ccccc3O)CC2)c(C)s1	-	-	-	?
Cc1ccc(NC(=O)CSc2nc3ccc(NC(=O)c4cccc(Cl)c4)cc3s2)c(C)c1	-	-	.	-
COc1ccc(C(=O)NC(C(=O)N2CCN(C/C=C/c3ccccc3)CC2)C(C)C)cc1 (stereo not given)	-	-	-	-
SMILES	PTHR1 ag	GLP1R cytotox	GLP-1R agonist	GLP-1R inv ag
Cc1ccc(NC(=O)CSc2ccccc2)cc1S(=O)(=O)N1CCOCC1	-	-	-	-
O=C(CSc1ccccc1)Nc1ccc(-c2nc3ccccc3[nH]2)cc1	-	-	-	?
COc1cc(/C=C2/C(=O)NN(c3ccccc3)C2=O)cc(Br)c1O	-	-	-	?
CC(=O)c1ccc(NC(=O)c2cnn3ccccc23)cc1	-	-	-	2.51µM
CCOc1cccc(C2c3[nH]c4ccccc4c3CCN2C(=O)CSc2ccccc2)c1 (stereo not given)	-	-	.	?
Cc1ccc(-c2nc(NCCCN(C)C)c3ccccc3n2)cc1	-	-	-	10µM
CCOC(=O)C1=CN(Cc2cccc(F)c2)S(=O)(=O)N(C)C1c1ccc(F)c(Cl)c1 (stereo not given)	-	-	-	10µM
OC[C@@H]1CN(Cc2ccc(-c3ccccc3)cc2)C[C@H](n2cnc3c(Nc4ccccc4)ncnc32)O1	-	-	-	4.47µM
Cc1cccc(NNC(=O)C(=O)NNc2cccc(C)c2)c1	-	-	-	?
CC(=O)OCC(=O)[C@@]1(O)CCC2C3C[C@H](C)C4=CC(=O)C=CC4(C)C3C(O)CC21C (stereo not given in full)	.	.	-	.
CC(Oc1ccc(Cl)cc1Cl)C(=O)NC(=S)N1CCc2ccccc21 (stereo not given)	-	?	-	10µM
COc1cccc(C(=O)Nc2cccc(-c3cn4c(C)csc4n3)c2)c1OC	-	-	-	-
O=C(NCCc1ccccc1)c1oc2ccccc2c1COc1ccccc1	-	-	-	3.16µM
Cc1ccc(-c2nc(NCCN3CCOCC3)c3ccccc3n2)cc1	-	-	-	-
Cc1cccc(C(=O)NCC(c2ccco2)N2CCc3ccccc32)c1 (stereo not given)	-	-	-	?
Cc1ccc(NC(=O)CN2C(=O)C(c3ccc(C)cc3)=NC23CCCCCC3)cc1	-	-	.	10µM
CC(C)c1nc2ccc(C(=O)NCCCN3CCN(c4ccc(F)cc4)CC3)cc2o1	-	-	.	?
CCN(Cc1ccccc1)S(=O)(=O)c1ccc2c(c1)CC(C)N2C(=O)C1CCC1 (stereo not given)	-	-	.	?
Cc1cc(-c2csc3ncnc(N4CCN(C)CC4)c23)cc(C)c1C	-	-	-	?
Cc1ccc(S(=O)(=O)N2CCCCC2)cc1NC(=O)CCOc1ccccc1	-	-[1.53 µM]	-	?
Cc1ccc(CCNC(=O)c2ccc3c(c2)c(C)c(C)n3Cc2ccccc2)cc1	-	-	.	?
COC(=O)[C@@H]1C[C@]2(OC(=O)c3ccccc3)C=CC(=O)C[C@@H]2N1C(=O)OCc1ccccc1	-	-	-	7.08µM
CCOc1ccc(C(=O)c2oc3ccccc3c2NC(=O)c2cc(-c3ccc(C)cc3)on2)cc1	-	-	.	-
COc1ccc(-c2nc3ccc(C4=C(C)CC(=O)NN4)cc3[nH]2)cc1	.	.	-	.
O=C(Cn1cnnn1)N[C@@H]1C(=O)N2C(C(=O)O)=C(CSc3nncs3)CS[C@H]12	.	.	-	.
SMILES	PTHR1 ag	GLP1R cytotox	GLP-1R agonist	GLP-1R inv ag
O=C(CSc1nnc(COc2ccccc2)n1-c1ccccc1)c1cccs1	-	-	-	8.91µM
Cc1ccc(NC(=O)CSc2ccccc2)cc1S(=O)(=O)N1CCCCC1	-	-	-	7.94µM
Cc1ccc(N(CC(=O)Nc2ccc(Cl)cc2)S(=O)(=O)c2cccc3nonc23)cc1	-	-	-	10µM
CCOc1ccc(-c2oc3cc(Cl)ccc3c(=O)c2O)cc1OC	-	-	-	-
Oc1ccccc1N1CCN(c2ncnc3scc(-c4ccccc4)c23)CC1	-	-	-	11µM
CC[C@H](C)[C@@H](CN[C@H](CCCCNC)CNC)NCC1CCCC1	-	-	-	-
COC(=O)c1ccc(NC(=S)NC2CCCCC2C)cc1 (stereo not given)	-	?	-	10µM

Source: PubChem (National Center for Advancing Translational Sciences (NCATS))
